We go through 15 compounds from PubChem BioAssay (NCI).

Compounds without any hit were thinned out: in the full panel of roughly 83,000, 20% have a hit.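 48-hour exposure, single concentration, 96-well plates; percent growth endpoint where 0 means no net growth. Active: below 10.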 A number with no mark means an inactive call. The source made the active and inactive calls.

Experiment in all cases: NCI-60 one-dose screen, 48 h (100 = growth as untreated, 0 = no growth, -100 = all killed)
Holding throughout (conditions): 10 µM unless noted

Experiment [1] concerns SR leukemia.
Experiment [2] concerns RPMI-8226 leukemia.
Experiment [3] relates to OVCAR-8 ovarian.
For experiment [4], the system named is OVCAR-5 ovarian.
Experiment [5] relates to OVCAR-4 ovarian.
Experiment [6] deals with SK-OV-3 ovarian.
Experiment [7] deals with IGROV1 ovarian.
The test system of experiment [8] is OVCAR-3 ovarian.
Experiment [9] relates to HS 578T breast.
For experiment [10], the system named is NCI/ADR-RES ovarian.

With `CCN(CC)CC(O)c1cc(-c2ccc(Cl)cc2)nc2cc(Cl)ccc12` (stereo unspecified), the growth was -12.3% (active) in [1]; 34.4% in [2]; 38% in [3]; 14.2% in [4]; 53.3% in [5]; 60% in experiment [6]. In addition, the growth in experiment [7] is 10.3%; in experiment [8] it was 56.8%; in [9], 40.6%; in experiment [10], 29.8%.
As for `O=C1/C(=C/c2ccccc2)CCC/C1=C\c1ccccc1`, the growth was 67.4% in experiment [1]; -3.31% (active) in experiment [2]; 91.7% in experiment [3]; 120% in [4]; 94.1% in experiment [5]; 99.6% in experiment [6]. Also, the growth in experiment [7] was 80%; in [8], 65.1%; in experiment [9], 101%; in [10], 95.2%.
As to `Nc1ccc(C(=O)/C=C/c2ccccc2)cc1`, the growth was 46.9% in experiment [1]; 43% in experiment [2]; 102% in experiment [3]; 113% in [4]; 105% in experiment [5]; 110% in experiment [6]. For the same compound, the growth is 90.4% in [7], 75.2% in [8] and 106% in [9].
Regarding `CC(C)Nc1ccc(Nc2ccc(NC(C)C)cc2)cc1`, the growth is 26.2% in [1]; 17.8% in experiment [2]; 51.6% in experiment [3]; 96.3% in [4]; 49.5% in experiment [5]; 53.2% in experiment [6]. The growth in experiment [7] was 50.7%; in [8], 31.6%; in [9], 73.4%.
In the case of `CCSc1nc2ccccc2o1`, the growth in experiment [1] is 94.2%; in [2], 104%; in [3] it was 103%; in experiment [4], 101%; in experiment [5], 101%; in experiment [6], 104%. Also, the growth is 90.1% in [7], 111% in experiment [8], 102% in [9] and 108% in [10].
Consider `N=C(N)Sc1cccc[n+]1[O-]`, for which the growth in [1] was 4.61% (active); in [2], 7.12% (active); in experiment [3], 45.6%; in experiment [4] it was 98.2%; in experiment [5], 15.7%; in [6], 85.3%. The figures for the growth in [7], in experiment [8] and in experiment [9] were 46.5%, 21.7% and 82.9%, respectively.
Turning to `COC(=O)c1ccc(=O)c2nc3/c(=C/O)c(O)cc(=O)c3[nH]c12`, the growth is -11.4% (active) in experiment [1]; 51.1% in experiment [2]; 12.2% in [3]; 54.7% in [4]; 47.4% in experiment [5]; 52% in experiment [6]. Further, the figures for the growth in experiment [7], in experiment [8] and in [9] were -61.2% (active), -4.24% (active) and -10.3% (active), respectively.
`Cc1ccccc1NC(=O)Cc1csc2[n+]1C(=O)/C(=C/c1ccc([N+](=O)[O-])cc1)S2`: the growth is 79.7% in experiment [1]; 91.2% in experiment [2]; 97.9% in [3]; 98.4% in experiment [4]; 83.6% in experiment [5]; 90.1% in experiment [6]. The growth is 103% in experiment [7], 97.8% in [8], 98.6% in experiment [9] and 100% in experiment [10].
As for `CCCCCCC1N=C(N)N=C(N)N1c1cccc(Cl)c1` (stereo unspecified), the growth in experiment [1] was 31.5%; in [2], 14%; in experiment [3], 35.7%; in experiment [4], 58.9%; in [5], 43.9%; in experiment [6], 45.1%. Besides, the growth in experiment [7] is 58%; in experiment [8] it was 41.5%; in experiment [9], 55.2%; in experiment [10], 111%.
On to `O=C(c1ccccc1)C(Br)C(Br)c1ccccc1` (stereo unspecified), for which the growth in experiment [1] is 31.4%; in experiment [2] it was -3.12% (active); in experiment [3], 78.8%; in [4], 104%; in experiment [5] it was 90.2%; in experiment [6], 115%. In addition, the growth in [7] is -22.3% (active); in experiment [8], -10.9% (active); in [9], 104%; in experiment [10], 117%.
Regarding `Cc1onc(-c2ccccc2)c1C(=O)N/N=C/c1cc(Cl)cc(Cl)c1O`, the growth was 18.5% in experiment [1]; 39.6% in experiment [2]; 31.1% in experiment [3]; 58.1% in [4]; 32.1% in experiment [5]; 47.6% in experiment [6]. For the same compound, the growth in experiment [7] was 23.2%; in experiment [8], 25.2%; in experiment [9], 80%; in experiment [10] it was 17.1%.
Turning to `CC1(C)OCC(COC(c2ccccc2)(c2ccccc2)c2ccccc2)O1` (stereo unspecified), the growth in experiment [1] was 93.6%; in experiment [2] it was 105%; in [3] it was 98.4%; in [4], 98.1%; in experiment [5], 96%; in experiment [6], 112%. In addition, the growth was 108% in [7], 102% in experiment [8], 103% in [9] and 103% in experiment [10].
Take `COc1cc([C@@H]2c3cc4c(cc3[C@H](OC3OC5COC(c6ccccc6)OC5C(O)C3O)[C@H]3COC(=O)[C@H]23)OCO4)cc(OC)c1OC` (stereo partly specified): the growth in experiment [1] is -25.4% (active); in [2], -21.4% (active); in experiment [3], 29.4%; in experiment [4] it was 38.1%; in experiment [5], 45.3%; in experiment [6], 83.1%. The growth in experiment [7] is -45.7% (active); in experiment [8] it was 61.8%; in experiment [9], -30% (active); in experiment [10], -38.9% (active).
As to `CC(C)(C)c1ccc(O)c(Br)c1`, the growth is 106% in experiment [1]; 85% in experiment [2]; 103% in experiment [3]; 98.1% in [4]; 101% in experiment [5]; 120% in experiment [6]. In addition, the growth in experiment [7] is 111%; in experiment [8], 99.2%; in experiment [9], 96.4%; in [10], 100%.
On to `COc1ccc2nc3cc(Cl)ccc3c(NCCCCCN3CCCCC3)c2c1`, for which the growth in experiment [1] is -17.9% (active); in experiment [2], -27% (active); in [3], -13.6% (active); in [4], -27.1% (active); in experiment [5] it was -61% (active); in experiment [6] it was -15.2% (active). Moreover, the growth was 5.24% (active) in experiment [7], -21.8% (active) in experiment [8], 35.3% in experiment [9] and -8.47% (active) in [10].
